# DT40 TDP1 CPT – DT40-hTDP1 cell growth loss with CPT; 420,000 tested, 12% active; Potency, µM (titrated, usually from 46.2 µM), for the others: top-dose activity change, negative = growth inhibition, most hits filed as inhibitors; chicken DT40 Tdp1-/-;hTDP1 cells + 20 nM CPT, ATP luminescence, 48 h; note: potency is the fitted concentration of half-maximal effect; nearly all actives have a fitted effect of over 55% in size
#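 Cell growth measured by CellTiter-Glo luminescence after a minimum 48 h, 37 C compound exposure with 20 nM CPT in Tdp1-knockout DT40 cells stably expressing hTDP1, seeded 400/well; qHTS titration format.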
# TDP1 block – blocks human tyrosyl-DNA phosphodiesterase 1; Q9NUW8; AID 485290; Potency, µM (highest dose often 130 µM), for inactives: at the top dose activity change, negative = inhibition, usual class: inhibitors; recombinant TDP1, AlphaScreen DNA substrate cleavage; 350,000 tested, 0.28% active; note: potency is the fitted concentration of half-maximal effect; nearly all actives have a fitted effect of over 40% in size
# Target sequence (Q9NUW8 whole entry, looked up): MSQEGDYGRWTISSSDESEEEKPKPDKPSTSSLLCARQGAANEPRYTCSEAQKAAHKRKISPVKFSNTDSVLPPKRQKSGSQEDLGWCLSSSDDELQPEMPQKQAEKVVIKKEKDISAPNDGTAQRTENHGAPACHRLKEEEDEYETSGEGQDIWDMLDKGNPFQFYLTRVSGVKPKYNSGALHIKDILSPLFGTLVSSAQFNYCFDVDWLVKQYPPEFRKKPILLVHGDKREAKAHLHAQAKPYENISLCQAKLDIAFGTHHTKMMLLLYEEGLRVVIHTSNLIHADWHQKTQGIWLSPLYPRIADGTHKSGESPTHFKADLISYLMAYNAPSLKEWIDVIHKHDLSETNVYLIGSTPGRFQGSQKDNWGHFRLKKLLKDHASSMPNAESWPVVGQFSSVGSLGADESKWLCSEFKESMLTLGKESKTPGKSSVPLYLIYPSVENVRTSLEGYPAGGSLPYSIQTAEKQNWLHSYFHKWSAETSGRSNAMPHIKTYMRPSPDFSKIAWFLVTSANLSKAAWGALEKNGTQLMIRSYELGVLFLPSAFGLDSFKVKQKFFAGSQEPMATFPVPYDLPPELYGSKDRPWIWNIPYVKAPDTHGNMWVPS
#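 Tdp1 1 nM final; 15 min RT w/ cpd; substrate 15 nM, 5 min; beads 10 ug/ml, 10 min; AlphaScreen read. Neg ctrl: no enzyme.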
# ELG1 DNA repair – blocks ELG1-dependent DNA repair in HEK293T cells; HEK293T ELG1-luciferase reporter, luminescence, 16 h; DNA damage induced by 5-fluorouridine; Potency, µM (highest dose often 46.1 µM), for inactives: at the highest dose activity change, negative = inhibition, usual class: inhibitors; 330,000 tested, 2.3% active; AID 504467; note: potency is the fitted concentration of half-maximal effect; nearly all actives have a fitted effect of over 55% in size
#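 Step one: seed 2,000 cells per well. Step two: pin-transfer compound or DMSO alongside 5-fluorouridine. Step three: incubate 16 hr, 37 °C, 5% CO2. Step four: add ONE-Glo, wait 30 min, read luminescence.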
# Giardia killer – kills Giardia lamblia. Giardia lamblia trophozoite viability. activity change, % at 7.66 µM, hits read low. 340,000 tested, 0.15% active; in the data active = activity change below about -80%; inconclusive = between about -30% and that limit;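 note: parasites exposed to compound for two days anaerobically before the ATP read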
#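 Each well holds 100 Giardia trophozoites and compound. After two days (48 hrs) at 37 deg C in anaerobic conditions, ATP is quantified by luminescence.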
# IL-1B inflam inh – blocks inflammasome-driven IL-1 beta release; activity change, % at 57.5 µM; THP-1 LPS/ATP IL-1B secretion, AlphaLISA, 16 h; active compounds read low; AID 743279; 360,000 tested, 4.7% active; in the data active = activity change below about -50%; inconclusive = mostly about -30% to -49%
#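 THP-1 cells pretreated 1 hr with compounds (up to 57.5 uM final), then stimulated with LPS (250 ng/mL final) plus ATP (1.25 mM final); secreted IL-1B measured by AlphaLISA after 16 hr, decreased signal indicating inhibition.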
# DT40 TDP1 no CPT – qHTS for Inhibitors of human tyrosyl-DNA phosphodiesterase 1 (TDP1): qHTS in cells in absence of CPT; 420,000 tested, 15% active; Potency, µM (top dose mostly 46.2 µM), without a hit: at the highest dose activity change, negative = growth inhibition, hits mostly inhibitors; DT40 Tdp1-/- hTDP1 cells, no CPT, ATP luminescence, 48 h; note: potency is the fitted concentration of half-maximal effect; nearly all actives have a fitted effect of over 55% in size
#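 Growth kinetics read by CellTiter-Glo luminescence after ≥48 hr at 37 °C. Cells: DT40 Tdp1-/- stably carrying human TDP1, 400 per well, compound exposure in the absence of CPT (DMSO vehicle).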
# * hit, by the source's call; i = inactive; ? = inconclusive; nt = not tested or not shown; [ ] = another dose, or the depositor's remark. Rows were chosen to be rich in hits. Some 19% of all compounds tested hit in one or more screens of this group. Unless noted, calls come from the whole dose curve; as a rule, active = well fitted curve in the direction sought with a large enough effect; inconclusive = small, poorly fitted or top-dose-only effect, or another doubt; inactive = no such curve, though single readings can be large; an effect the other way counts as inactive or inconclusive. % is set by controls: 0 for no effect and ±100 for the full control effect.
SMILES,DT40 TDP1 CPT,TDP1 block,ELG1 DNA repair,Giardia killer,IL-1B inflam inh,DT40 TDP1 no CPT
COc1ccc(-c2cn(-c3ccccc3)c(=S)[nH]2)cc1OC,0.3%,nt,?,-10.0,-7.8,9.4%
CCCCCCSc1ccc(-c2nc3cnccn3c2NC2CCCCC2)cc1,?,nt,nt,nt,14.3,?
CCS(=O)(=O)c1ccccc1C(=O)Nc1ccc(-c2nc3ccccc3s2)cc1,?,2.7%,nt,nt,nt,14.6µM*
CC1(C)CC2CC(C)(CN2C(=O)c2ccccc2)C1 (stereo not given),16.4µM*,3.7%,-7.4%,10.7,25.3,-23.4%
COc1ccc(C[C@@H]2CN3C(=NC[C@@H]3C)N2C[C@H](C)NC(=O)c2ccc(C)c(Br)c2)cc1,18.4µM*,-1.3%,0.0%,-11.6,-17.0,14.6µM*
O=C(NCc1ccc(F)cc1)c1cc2n(n1)CCCN(Cc1ccc(F)cc1)C2=O,?,0.0%,nt,nt,nt,?
O=S(=O)(c1ccccc1)c1ncc(C(F)(F)F)cc1O,6.6%,1.6%,-7.3%,2.6,-4.1,8.3%
C[C@@H]1CCCCCCCCC(=O)OCCN(C(=O)OC(C)(C)C)[C@H](C)CCCCCCCCC(=O)OCCN(C(=O)OC(C)(C)C)[C@H](C)CCCCCCCCC(=O)OCCN1C(=O)OC(C)(C)C,-3.8%,0.4%,9.8%,-5.9,7.5,-8.4%
COc1ccc(O)c(/C=C2/SC(=S)N(Cc3ccccc3)C2=O)c1,?,nt,-3.0%,-26.4,4.7,20.6µM*
COc1ccc(C)cc1NC(=O)C(Cc1ccccc1)NS(=O)(=O)c1ccc(Br)s1 (stereo not given),?,5.0%,nt,nt,nt,?
CN(C)CCN(C)c1cc2c(c3c1ccn3C)C1CCC2O1 (stereo not given),?,nt,nt,nt,-3.5,?
CC1(C)CC(=O)C(C=NCCN2CCN(C3CC(=O)N(c4ccc(Br)cc4)C3=O)CC2)=C(O)C1 (stereo not given),?,0.0%,11.2%,0.8,7.5,-10.6%
Cc1cc(C(=O)Nc2ccc(OCc3ccccc3)cc2)c(C)o1,?,2.5%,?,-18.6,-60.1*,?
CCCC(=O)OCCNc1cc(Sc2nc3ccccc3[nH]2)c2nonc2c1[N+](=O)[O-],2.31µM*,8.2%,?,-6.1,-103.9*,3.26µM*
c1cc(-c2cccs2)nc(-c2cccs2)c1,19.0%,nt,?,4.9,2.8,-11.9%
CC1CCCCN1c1ncnc2ccccc12 (stereo not given),23.1µM*,1.9%,?,30.5,-25.3,10.3µM*
C=CCOC(=O)C1(C(NC(=O)OC)c2ccccc2)C(=O)Cc2ccccc21 (stereo not given),nt,-3.1%,nt,nt,nt,nt
Cc1nc(-c2cccnc2)sc1C(=O)Nc1cccc(C(F)(F)F)c1,?,2.0%,?,12.6,10.0,18.4µM*
Nc1[nH]c(=S)[nH]c(=O)c1N=O,-5.3%,nt,nt,nt,nt,-9.8%
Cc1ccc(NC(=O)Cn2nc(C)c3ccccc3c2=O)cc1F,-8.0%,3.1%,-3.4%,-17.1,16.0,-5.8%
COc1ccccc1N1CCN(C(CNS(=O)(=O)c2ccccc2)c2cccnc2)CC1 (stereo not given),23.1µM*,2.2%,-16.2%,6.7,13.9,18.4µM*
COc1cc(C=c2c3ccccc3n3c2cc(-c2ccccc2)[n+]3C)cc(OC)c1OC,5.17µM*,nt,nt,-0.2,-26.2,4.61µM*
CC(C)N1CCC2(CC1)N=C(c1ccc3c(c1)OCO3)CC(c1cc(Cl)ccc1O)N2 (stereo not given),5.8µM*,0.0%,-21.5%,-17.8,-116.9*,5.17µM*
Cc1ccc(C)c(NC(=O)CCc2nnc3ccc(N4CCCCC4)nn23)c1,?,5.5%,13.4%,-16.1,12.7,1.5%
COc1ccc(-c2cn3nc(N4CCCC(C(=O)Nc5ccccc5F)C4)sc3n2)cc1 (stereo not given),20.6µM*,7.5%,nt,nt,nt,14.6µM*
SMILES,DT40 TDP1 CPT,TDP1 block,ELG1 DNA repair,Giardia killer,IL-1B inflam inh,DT40 TDP1 no CPT
Cc1ccc(C2=NN=C(NC(=O)CSc3nnc4c5ccccc5n(C)c4n3)SC2)cc1,10.3µM*,2.6%,?,3.4,0.0,9.2µM*
CCOC(=O)C1CCN(CC(=O)N2CCCc3c2c(=O)oc2ccc(OCc4ccccc4)cc32)CC1,-22.4%,nt,nt,nt,nt,-21.6%
COc1ccccc1N=c1c2c([N+](=O)[O-])cc([N+](=O)[O-])cc2n(O)n1-c1ccccc1OC,nt,-0.5%,6.0%,nt,nt,nt
COc1ccc(C(=O)C2CCCN(C(=O)c3ccc4cc[nH]c4c3)C2)c(C)c1 (stereo not given),16.4µM*,0.0%,?,35.1,18.2,?
COc1ccc(CCN2C(=O)c3[nH]nc(-c4ccccc4O)c3C2c2ccccc2)cc1 (stereo not given),5.17µM*,6.1%,nt,nt,nt,5.8µM*
CCc1cccc(C)c1NC(=O)CCS(=O)(=O)c1cc(Br)cc2c1N(C(=O)C1CC1)CC2,?,4.3%[12.3 µM],nt,nt,nt,?
CN(C)c1ccc(C=c2c3ccccc3n3c2c2c([n+]3C)CCCC2)cc1,0.411µM*,nt,nt,-1.2,-110.8*,0.326µM*
COc1ccccc1-c1cc2nc(NCCc3ccc(S(N)(=O)=O)cc3)ccn2n1,?,nt,nt,nt,-67.8*,20.6µM*
COc1ccc(CNC(=O)CCCN2C(=O)CSc3c2c(C)nn3-c2ccccc2)c(OC)c1,?,7.1%,nt,nt,nt,16.4µM*
CC(C)CNc1nc(C#N)nc(Nc2ccccc2)n1,nt,6.2%,nt,nt,nt,nt
C[C@@H]1[C@H](O)[C@@H](C)/C=C/C=C/C=C/C=C/C=C/C=C/C=C/[C@H](O[C@@H]2O[C@H](C)[C@@H](O)[C@H](N)[C@@H]2O)C[C@@H]2O[C@](O)(C[C@@H](O)C[C@@H](O)[C@H](O)CC[C@@H](O)C[C@@H](O)CC(=O)O[C@H]1C)C[C@H](O)[C@H]2C(=O)O,nt,7.0%,nt,nt,nt,nt
CC(C)Cc1cc(CN2CCC(CO)(Cc3cccc(C(F)(F)F)c3)CC2)[nH]n1,?,-5.6%,4.8%,10.4,-81.8*,?
O=C(c1ccccn1)N1CCCC(N2CCN(c3ccc(F)cc3)CC2)C1 (stereo not given),0.7%,0.9%,27.5%,-1.2,45.5,3.6%
O=[N+]([O-])/C=C\c1ccc(N2CCCC2)c(F)c1,7.31µM*,-2.6%,?,-29.8,-55.5*,2.59µM*
COc1ccc(OCC(O)Cn2c(=N)n(CCN3CCCCC3)c3ccccc32)cc1 (stereo not given),13µM*,8.8%,?,-13.3,-57.5*,18.4µM*
O=C(CCc1ccccc1)Nc1cc(S(=O)(=O)N2CCOCC2)ccc1N1CCCC1,-7.4%,0.8%,23.4%,-7.5,-6.6,-1.0%
CCC(C)c1cc([N+](=O)[O-])cc([N+](=O)[O-])c1OC(C)=O (stereo not given),nt,6.2%,nt,nt,nt,nt
COc1ccc(OC)c(NC(=O)C2CCCN(S(=O)(=O)c3c(C)noc3C)C2)c1 (stereo not given),-21.7%,-3.1%,?,0.5,16.2,?
COc1ccc(S(=O)(=O)N2c3cc(C)ccc3OCC2C(C)(C)C)cc1 (stereo not given),16.4µM*,-2.9%,?,-16.2,23.5,?

# High-throughput results (PubChem BioAssay)
